Measurements: PubChem BioAssay AID411 (National Center for Advancing Translational Sciences (NCATS), 2006)
Among all 72,000 compounds or so, about 1,600 (2.2%) were called active. Entries that show only a call come without a potency. This is one part of a sample in which actives are shown more often than they occur. Calls come from the whole dose curve; as a rule, active = well fitted inhibition curve with a large enough effect; inconclusive = small, poorly fitted or top-dose-only effect; inactive = flat fitted curve, though single readings scatter.

These molecules were tested against Luciferin 4-monooxygenase (Photinus pyralis) (UniProt P08659) (assay: qHTS Assay for Inhibitors of Firefly Luciferase). Settings: purified firefly luciferase, luminescence, 8 min; series mostly up to 57.1 µM.
How it was run: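 Inhibition of light generation by firefly luciferase from ATP and luciferin was profiled with concentration-response curves per sample, ATP held at 10 uM within the enzyme's linear range. Plates were read by luminescence after an 8-minute ambient incubation.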
Note: nearly all actives have a fitted effect of over 40% in size.
Potency is the fitted concentration of half-maximal effect.

Luciferin 4-monooxygenase (Photinus pyralis), sequence (P08659 whole entry, looked up): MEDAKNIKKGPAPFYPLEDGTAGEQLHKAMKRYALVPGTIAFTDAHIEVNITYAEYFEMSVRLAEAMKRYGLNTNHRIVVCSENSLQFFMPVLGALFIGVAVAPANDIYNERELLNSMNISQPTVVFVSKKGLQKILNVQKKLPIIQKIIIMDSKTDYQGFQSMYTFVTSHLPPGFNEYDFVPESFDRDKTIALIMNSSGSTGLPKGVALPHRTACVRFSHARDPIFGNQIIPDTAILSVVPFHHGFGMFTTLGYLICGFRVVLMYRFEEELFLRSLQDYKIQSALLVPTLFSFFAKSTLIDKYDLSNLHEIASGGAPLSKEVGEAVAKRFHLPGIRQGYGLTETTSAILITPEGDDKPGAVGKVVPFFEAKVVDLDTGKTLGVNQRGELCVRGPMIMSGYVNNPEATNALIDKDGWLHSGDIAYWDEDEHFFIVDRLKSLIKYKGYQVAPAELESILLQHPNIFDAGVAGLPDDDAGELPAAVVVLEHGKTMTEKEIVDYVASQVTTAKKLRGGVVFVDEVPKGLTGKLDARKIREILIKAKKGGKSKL

| Compound | Potency | activity change, negative = inhibition |
| --- | --- | --- |
| O=C(Nc1ccncc1)c1c(F)cccc1F | inactive |  |
| CCCn1c(=O)c2ccccc2n2c(SCC(=O)/C(C#N)=C(\C)N)nnc12 | inactive |  |
| Cc1nnc(SCC(=O)N2CCc3ccccc32)n1-c1ccccc1 | inactive |  |
| CCOc1ccc(-c2nnn(CC(=O)N3CCN(c4ccc(F)cc4)CC3)n2)cc1OCC | inactive |  |
| CCc1ccc2oc(-c3ccc(N)cc3)nc2c1 | 2 µM (active) |  |
| CCOc1ccc(OCc2ccc(C(=O)Nc3cccc(C)n3)o2)cc1 | inactive |  |
| CCCn1c(SCC(=O)Nc2c(C)cccc2C)nnc1C(C)C | inactive |  |
| O=C(OCCO)c1cc(Cl)c(C(=O)OCCO)cc1Cl | inactive |  |
| CCCCCC(=O)Nc1ccc2oc(-c3ccncc3)nc2c1 | inactive |  |
| CCCN1C2=C(C(=O)CCC2)C(c2ccc(O)c(Br)c2)C2=C1CCCC2=O | inactive |  |
| CCC(CC)C(=O)Nc1cccc(C(=O)N2CCCC2)c1 | inactive |  |
| O=S(=O)(N1CCOCC1)N1CCN(c2ccccc2F)CC1 | inactive |  |
| CCN(CC)C(=O)N1CCN(C(=O)c2ccc(C)cn2)CC1 | inactive |  |
| CC1CCC(NS(=O)(=O)c2ccc3c(c2)n(C)c(=O)c(=O)n3C)CC1 (stereo unspecified) | inactive |  |
| CC(c1nnc(SCC(=O)Nc2sccc2C#N)n1-c1ccc(Cl)cc1)N(C)C (stereo unspecified) | inactive |  |
| CCOc1ccc(NC(=O)CSc2nc3c(c(=O)n2-c2ccccc2OC)SCC3)cc1 | inactive |  |
| CCCn1c(=O)c2[nH]c(-c3ccc(OCC(=O)NCCN)cc3)nc2n(CCC)c1=O | inactive |  |
| COc1ccc2nc(N3CCCC(O)C3)c(C#N)cc2c1 (stereo unspecified) | 12.6 µM (active) |  |
| COc1ccc(-n2ncc3c(N4CCCc5ccccc54)ncnc32)cc1 | 12.6 µM (active) |  |
| COc1ccc(Cc2nnnn2CC(=O)O)cc1 | inactive |  |
| COC(=O)c1sccc1NC(=O)c1csc2c1CCCC2 | inactive |  |
| C[C@@H]1C[C@H]2[C@@H]3C[C@H](F)C4=CC(=O)C=C[C@@]4(C)[C@]3(F)[C@H](O)C[C@]2(C)[C@@]1(O)C(=O)CO | inactive |  |

| Compound | Potency | activity change, negative = inhibition |
| --- | --- | --- |
| COC(=O)CNS(=O)(=O)c1ccc(Cc2ccc(S(=O)(=O)NCC(=O)OC)cc2)cc1 | inactive |  |
| Cc1cc(N2CCCCC2)nc2ccc(Cc3ccc4nc(N5CCCCC5)cc(C)c4c3)cc12 |  | 0.114% [at 11.4 µM] (inactive) |
| O=c1c(-c2ccc(F)cc2)nc2cncnc2n1-c1ccccc1 |  | 0.918% [at 11.4 µM] (inactive) |
| O=C(Nc1cnccn1)c1cccnc1 | inactive |  |
| O=C(Nc1ccc2c(c1)OCCO2)C1CCCN(c2ncccn2)C1 (stereo unspecified) | 10 µM (active) |  |
| CCN1C(=O)/C(=C\N2CCN(c3ccccc3)CC2)SC1=S | inactive |  |
| c1ccc(-n2ncc(-c3nn[nH]n3)n2)cc1 | inactive |  |
| COc1ccc(OCC(=O)N2CCN(C(=O)COc3ccccc3)CC2)cc1 | inactive |  |
| CCOc1ccc(-c2nnc(-c3ccco3)o2)cc1 | 7.94 µM (active) |  |
| CC1CCCN(c2ccc(C(=O)NCCc3ccccc3)cn2)C1 (stereo unspecified) | 15.8 µM (active) |  |
| Cc1ccc(Cn2ccc(NC(=O)c3cc(C(C)C)on3)n2)cc1 | inactive |  |
| c1ccc(-n2ncc3c(N4CCCC4)ncnc32)cc1 | 5.01 µM (active) |  |
| COc1ccc2[nH]c3ccc(OC)cc3c2c1 | 20 µM (active) |  |
| Cc1ccc(-c2noc(CCC(N)=O)n2)cc1 | inactive |  |
| O=C(CSc1nc2c(cnn2-c2ccc(F)cc2)c(=O)[nH]1)N1CCCCCC1 | inactive |  |
| c1ccc2[nH]c(-c3nc4ccccc4[nH]3)nc2c1 | 2.51 µM (active) |  |
| CCC(=O)Nc1cccc(NC(=O)c2cccnc2)c1 | inactive |  |
| CN(c1ccccc1)c1ccc(/C=c2\s/c(=C(/C#N)C(=O)C(C)(C)C)n(Cc3ccco3)c2=O)cc1 | inactive |  |
| Fc1ccc2nc(N3CCCCC3)sc2c1 | 25.1 µM (active) |  |
| CCCCN(C)C(=O)C1CCN(Cc2ccccn2)CC1 | inactive |  |
| COc1ccc(C(=O)Nc2cccnc2)cc1C(=O)Nc1cccnc1 | inactive |  |
| O=C1OCCC=C1[C@@H](O)CCc1ccccc1 |  | 1.7% [at 11.4 µM] (inactive) |

| Compound | Potency | activity change, negative = inhibition |
| --- | --- | --- |
| CCc1nc2ccccc2n(CCOCCOCCn2c(=O)c(CC)nc3ccccc32)c1=O | inactive |  |
| Cc1ccc(-c2noc(CCC(=O)Nc3ccccc3N3CCN(C)CC3)n2)cc1 | inactive |  |
| CCOP1(=O)C=C(C(C)(C)C)OC1c1ccc(F)cc1 (stereo unspecified) | inactive |  |
| C=CCn1c(C)cc(C(=O)CN2C(=O)c3ccccc3C2=O)c1C | 3.98 µM (active) |  |
| COC(=O)c1sc(NC(=O)c2csc3c2CCCC3)nc1C | 10 µM (active) |  |
| CN1CCN(CC(=O)Nc2sc3c(c2C#N)CCC(C(C)(C)C)C3)CC1 (stereo unspecified) | inactive |  |
| CCCOc1ccc(/C(O)=C2/C(=O)C(=O)N(CCN(C)C)C2c2ccc(OC)c(OC)c2)cc1 (stereo unspecified) | inactive |  |
| Cc1c(S(=O)(=O)O)ccc(N=Nc2c(O)c(C(=O)O)cc3ccccc23)c1Cl |  | -2.84% [at 11.4 µM] (inactive) |
| Cn1c(=O)c(-c2ccccc2)nc2cnc(N3CCNCC3)nc21 |  | -0.109% [at 11.4 µM] (inactive) |
| C=CCN(CC=C)C(=O)CN1C(=O)c2ccccc2C1=O | inactive |  |
| O=C(O)CS(=O)c1ccc2c3c(cccc13)C(=O)c1ccccc1-2 (stereo unspecified) |  | -1.48% [at 11.4 µM] (inactive) |
| CC(=NCC1CCCO1)c1c(O)[nH]c(=O)[nH]c1=O (stereo unspecified) | inactive |  |
| O=C(Cn1[nH]c(=O)c2ccccc2c1=O)Nc1cccc(-c2nnc3n2CCCCC3)c1 | inactive |  |
| COc1ccccc1OCCOc1ccc(/C=N/n2cnnc2)cc1 | inactive |  |
| CCOC(=O)CCC(=O)OCC(=O)NC(C)C1CC2CCC1C2 (stereo unspecified) | inactive |  |
| O=C(O)c1ccc(C(=O)O)c2c(C(=O)O)ccc(C(=O)O)c12 |  | -2.88% [at 11.4 µM] (inactive) |
| COc1ccc(CCn2c(NCCCN3CCOCC3)nc3c2c(=O)[nH]c(=O)n3C)cc1 | inactive |  |
| CC(C)Cc1cc(C(=O)Nc2cc(Br)ccc2O)no1 | 12.6 µM (active) |  |
| O=C(c1ccncc1)N1CCC2(CCCN(C(c3ccccc3)c3ccccc3)C2)CC1 |  | -0.104% [at 11.4 µM] (inactive) |
| CCCC(=O)Nc1cccc(-c2cn3ccsc3n2)c1 | 15.8 µM (active) |  |
| COC(=O)c1cn(C)c2ccc(S(=O)(=O)N3CC(C)CC(C)C3)cc2c1=O (stereo unspecified) | inactive |  |
| Cn1c(NC(=O)c2ccc3c(c2)OCO3)cc(=O)n(C)c1=O | inactive |  |

| Compound | Potency | activity change, negative = inhibition |
| --- | --- | --- |
| CCc1cccc2c3c([nH]c12)C(CC)(CC(=O)O)OCC3 (stereo unspecified) | inactive |  |
| CCCCc1nc2c(=O)[nH]c3ccccc3c2o1 | inactive |  |
| CCc1ccccc1N(CC(=O)N1CCN(c2ccccc2F)CC1)S(C)(=O)=O | inactive |  |
| Cc1cccc(NC(=O)COc2ccccc2C)n1 | inactive |  |
| CCN1C(=O)/C(=C2\SC(N3CCCCC3)=NC2=O)c2ccccc21 | 6.31 µM (active) |  |
| Cc1cnc(NC(=O)CSc2nnc(-c3ccc(Cl)cc3Cl)n2N)s1 | inactive |  |
| CC(=O)c1c(C)n(-c2ccc(N(C)C)cc2)c2ccc(OCC(N)=O)cc12 | inactive |  |
| O=C(Nc1ccccc1C(F)(F)F)c1cc(-c2ccc(O)cc2)on1 | inactive |  |
| CCOC(=O)C1C(=O)C=C(c2ccc(OC)cc2)CC1c1ccco1 (stereo unspecified) | 25.1 µM (active) |  |
| O=C(CS(=O)(=O)Cc1ccccc1)NCC1CCCO1 (stereo unspecified) | inactive |  |
| Cn1nnc(NC(=O)CSc2ncn[nH]2)n1 | inactive |  |
| O=C(c1ccco1)N1CCC2(CC1)CN(c1ncccn1)C2 |  | -0.795% [at 11.4 µM] (inactive) |
| COc1ccccc1C(=O)n1nc(-c2ccccc2)nc1N | inactive |  |
| O=S(=O)(c1cccs1)N1CCN(Cc2ccccc2)CC1 | inactive |  |
| Nc1ccc(-c2nnc(-c3ccc(-c4ccccc4)cc3)o2)cc1 | inactive |  |
| COc1ccc(NC2CC(=O)N(C)C2=O)cc1 (stereo unspecified) | inactive |  |
| CS(=O)(=O)N1CCC2(CC1)CN(Cc1cc(C(F)(F)F)cc(C(F)(F)F)c1)C2 |  | -0.965% [at 11.4 µM] (inactive) |
| COc1cccc(Cn2c(=O)c(CCc3ccccc3)nc3cnc(N(C)C)nc32)c1 |  | 0.592% [at 11.4 µM] (inactive) |
| O=C(Oc1cccnc1)c1cc2ccccc2oc1=O | inactive |  |
| CCOC(=O)C1C(=O)NC(N2CCN(c3ccccc3)CC2)=NC1c1ccco1 (stereo unspecified) | inactive |  |
| CCC(=O)Nc1ccc(C(=O)CSc2nnc(CNc3ccc(Cl)cc3)o2)cc1OC | inactive |  |
| N#CC1=C(N)Oc2cc(O)ccc2C1C1CCCCC1 (stereo unspecified) | inactive |  |

| Compound | Potency | activity change, negative = inhibition |
| --- | --- | --- |
| COc1ccc2c(c1)C=CC1(O2)N(CCO)c2ccccc2C1(C)C (stereo unspecified) | inactive |  |
| CCNC(=O)CCc1nc(-c2ccc(C(C)(C)C)cc2)no1 | 5.01 µM (active) |  |
| Cc1cc(Cl)c(S(=O)(=O)Nc2ccc3c(c2)OCCO3)cc1OCC(N)=O | inactive |  |
| COc1ccc(C(=O)Nc2ccc3c(c2)OCO3)cc1OC | 12.6 µM (active) |  |
| COc1cc(-c2nc(-c3ccncc3)no2)cc(OC)c1OC | inactive |  |
| CCCCOc1ccc(-c2ncc(C(=O)OCC)c(N)n2)cc1 | inactive |  |
| CCOC(=O)CCc1c(C)c2ccc(OCc3nn[nH]n3)c(C)c2oc1=O | inactive |  |
| COc1cccc(-c2nc3cc(C)ccc3o2)c1 | 3.98 µM (active) |  |
| CC(=O)/C(C)=N\O | inactive |  |
| COc1ccccc1N1CCN(CCN2C(=O)c3ccccc3C(C)(C)C2=O)CC1 | inactive |  |
| CCN1C(=O)c2cccc3c(N)ccc1c23 | inactive |  |
| Cc1ccc(-n2ncc3c(N4CCN(c5ccc(F)cc5)CC4)ncnc32)c(C)c1 | inactive |  |
| COc1ccc(C(=O)Nc2nncs2)c(OC)c1 | inactive |  |
| O=C(NCc1ccccn1)c1cc2ccccc2oc1=O | inactive |  |
| N#CC1=C(N)C(C#N)(C#N)[C@H](c2ccsc2)[C@H]2COCC=C12 | inactive |  |
| O=C(Nc1ccc(Oc2ccccc2)cc1)c1ccco1 | 15.8 µM (active) |  |
| Cc1nn(C(=O)c2ccoc2C)c(N)c1-c1ccccc1 | 25.1 µM (active) |  |
| Cc1ccnc(N2C(=O)c3ccccc3C2Nc2ccc3c(c2)OCCO3)c1 (stereo unspecified) | inactive |  |
